Common to all, as to assay: NP40-soluble protein abundance relative to vehicle (solubility fold change) (ratio); higher = more soluble protein in presence of GTP
One assay addresses T1, GLA (UniProt P06280).
T1 sequence (whole entry): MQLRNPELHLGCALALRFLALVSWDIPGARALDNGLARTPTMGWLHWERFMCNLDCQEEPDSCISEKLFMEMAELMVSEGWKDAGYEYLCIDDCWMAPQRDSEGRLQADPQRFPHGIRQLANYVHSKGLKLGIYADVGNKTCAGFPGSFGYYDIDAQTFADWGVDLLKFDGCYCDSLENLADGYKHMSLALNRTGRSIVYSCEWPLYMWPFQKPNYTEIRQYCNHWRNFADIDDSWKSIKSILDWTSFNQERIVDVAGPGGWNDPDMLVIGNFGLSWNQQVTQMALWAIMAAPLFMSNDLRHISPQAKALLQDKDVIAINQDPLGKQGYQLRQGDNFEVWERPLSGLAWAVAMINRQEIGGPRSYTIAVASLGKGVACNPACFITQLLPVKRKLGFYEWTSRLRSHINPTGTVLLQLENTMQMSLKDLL
The method in brief:
(§1)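 Jurkat crude lysate (Dounce-homogenised) was treated with eight concentrations from 0.1 to 10 mM for 10 min at room temperature, then 3 min at 37 °C. It was solubilised with 0.8% NP40 and benzonase (60 min, 4 °C) and ultracentrifuged, and the supernatant was TMT-labelled for LC-MS/MS. Intensities were vsn-normalised, and the value is the fold change against the NP40-processed vehicle per replicate, from three independent experiments.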

The next assay concerns the target T2, SEC24A (UniProt O95486).
T2 sequence (whole entry): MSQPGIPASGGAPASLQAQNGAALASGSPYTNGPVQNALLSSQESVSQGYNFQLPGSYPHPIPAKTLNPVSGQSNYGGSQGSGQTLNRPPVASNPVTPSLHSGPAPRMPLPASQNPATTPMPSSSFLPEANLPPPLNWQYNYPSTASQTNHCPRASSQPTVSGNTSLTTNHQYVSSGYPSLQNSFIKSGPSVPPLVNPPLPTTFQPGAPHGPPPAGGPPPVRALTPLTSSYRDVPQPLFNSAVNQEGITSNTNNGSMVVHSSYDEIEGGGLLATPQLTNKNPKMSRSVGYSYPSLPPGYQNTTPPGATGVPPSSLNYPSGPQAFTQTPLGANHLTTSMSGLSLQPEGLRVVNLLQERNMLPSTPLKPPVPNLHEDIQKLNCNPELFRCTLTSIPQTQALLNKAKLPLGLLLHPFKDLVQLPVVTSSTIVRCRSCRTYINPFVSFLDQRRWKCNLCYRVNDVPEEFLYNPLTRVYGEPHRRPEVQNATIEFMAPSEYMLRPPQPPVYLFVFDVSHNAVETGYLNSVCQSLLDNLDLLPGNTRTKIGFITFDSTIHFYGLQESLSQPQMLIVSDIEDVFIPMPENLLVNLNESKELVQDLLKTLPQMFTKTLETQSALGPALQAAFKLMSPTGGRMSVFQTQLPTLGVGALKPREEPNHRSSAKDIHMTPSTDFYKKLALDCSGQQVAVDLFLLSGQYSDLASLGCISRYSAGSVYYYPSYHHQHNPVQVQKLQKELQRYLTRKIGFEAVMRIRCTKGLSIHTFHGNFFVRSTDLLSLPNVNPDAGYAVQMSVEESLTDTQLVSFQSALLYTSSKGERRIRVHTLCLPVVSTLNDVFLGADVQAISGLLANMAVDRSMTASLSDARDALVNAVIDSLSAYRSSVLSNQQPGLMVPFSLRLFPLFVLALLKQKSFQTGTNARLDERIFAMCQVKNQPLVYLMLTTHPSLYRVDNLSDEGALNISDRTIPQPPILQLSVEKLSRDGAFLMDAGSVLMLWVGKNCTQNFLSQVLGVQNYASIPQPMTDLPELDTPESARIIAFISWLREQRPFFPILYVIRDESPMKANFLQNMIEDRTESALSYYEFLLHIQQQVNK
In outline:
as §1

A further assay concerns the target T3, TXNL1 (UniProt O43396).
T3 sequence (whole entry): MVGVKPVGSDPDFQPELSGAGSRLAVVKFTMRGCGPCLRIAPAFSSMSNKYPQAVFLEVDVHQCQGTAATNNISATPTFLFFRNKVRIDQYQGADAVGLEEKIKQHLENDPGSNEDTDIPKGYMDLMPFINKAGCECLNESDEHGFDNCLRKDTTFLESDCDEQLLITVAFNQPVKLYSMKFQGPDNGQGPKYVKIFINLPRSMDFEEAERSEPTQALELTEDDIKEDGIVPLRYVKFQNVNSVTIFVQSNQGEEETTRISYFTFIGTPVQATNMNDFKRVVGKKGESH
In outline:
as §1

± gives the standard deviation of the averaged measurements. About 5,400 targets were measured; listed, in parts, are those with the largest changes and a random draw of the rest.

In the case of `Nc1nc2c(ncn2[C@@H]2O[C@H](COP(=O)(O)OP(=O)(O)OP(=O)(O)O)[C@@H](O)[C@H]2O)c(=O)[nH]1` [guanosine triphosphate], the NP40-soluble protein abundance in the assay with GLA (concentration: 0.1mM) turned out to be 1.04 ± 0.017; in the assay with GLA (concentration: 0.5mM), 1.04 ± 0.018; in the assay with GLA (concentration: 1mM) it was 1.01 ± 0.039; in the assay with GLA (concentration: 2mM), 0.982 ± 0.068; with GLA (concentration: 4mM), 0.985 ± 0.063; in the assay with GLA (concentration: 6mM) it was 0.966 ± 0.087. Besides, the NP40-soluble protein abundance was determined as 0.983 ± 0.04 with GLA (concentration: 8mM); 0.979 ± 0.048 with GLA (concentration: 10mM); 0.974 ± 0.013 with SEC24A (concentration: 0.1mM); 0.986 ± 0.021 in the assay with SEC24A (concentration: 0.5mM); 0.926 ± 0.041 in the assay with SEC24A (concentration: 1mM); 0.909 ± 0.026 in the assay with SEC24A (concentration: 2mM). Further, the NP40-soluble protein abundance worked out at 0.957 ± 0.019 in the assay with SEC24A (concentration: 4mM); 0.944 ± 0.02 with SEC24A (concentration: 6mM); 0.909 ± 0.027 with SEC24A (concentration: 8mM); 0.915 ± 0.036 with SEC24A (concentration: 10mM); 0.993 ± 0.02 in the assay with TXNL1 (concentration: 0.1mM); 1.03 ± 0.064 with TXNL1 (concentration: 0.5mM). Moreover, the NP40-soluble protein abundance was 1.02 ± 0.042 with TXNL1 (concentration: 1mM); 1.01 ± 0.07 with TXNL1 (concentration: 2mM); 1 ± 0.052 in the assay with TXNL1 (concentration: 4mM); 1.01 ± 0.046 with TXNL1 (concentration: 6mM); 1 ± 0.044 in the assay with TXNL1 (concentration: 8mM); 1.01 ± 0.054 with TXNL1 (concentration: 10mM).

The values are drawn from the supplement of paper PMC6411743.
